Potency and affinity values are given separately. Inconclusive results are not listed. Calls of active or inactive are those of the source. Unless noted, how the calls were made is not given here.
Columns and labels:
[1] = PAX8 transcriptional activity inhibition in RMG-I – RMG-I cells, luciferase, cherry-pick, dose response (AID 687027;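 active means every replicate test run called active, with the signal dropping as expected and potency within twice the top valid dose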)
[2] = RMG-1 ovarian cancer cell viability loss – cherry-pick, dose response (AID 687029;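 active means signal drop whose fitted half-maximal concentration is at most twice the top valid dose, in every test run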;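 further: cells exposed to compound for 96 hours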)
[3] = IOSE-T80 viability loss, PAX8-independent line – cell-based, cherry-pick, selectivity assay for PAX8 inhibitor project, dose response (AID 687032;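 active means fitted half-maximal concentration for viability loss no higher than twice the top valid dose, in every repeat run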;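 further: cells exposed to compound for 96 h before reading; 0% = neutral control wells and -100% = 2 µM mitoxantrone kill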)
[4] = general cell-killing toxicity readout – plate reader, dry powder samples, cytotoxicity control for PAX8 inhibitor project, dose response (AID 743021)
[5] = CMV-driven luciferase expression suppression in HEK293 – cell-based, luminescence, dry powder, counter-screen for Pax8 inhibitor project, dose response (AID 743020;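 active means signal-lowering compounds whose fitted half-maximal concentration is at or below twice the top tested dose in every run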;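 further: HEK293 cells stably expressing the CMV luciferase reporter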)
[6] = IGROV1 cell killing – plate reader, dry powder samples, PAX8 inhibitor project, dose response (AID 743043);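 further: more negative means fewer viable cells or more cytotoxicity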
[7] = OVCAR-3 cell viability loss – plate reader, dry powder samples, PAX8 inhibitor project, dose response (AID 743044); conditions: max activity: at 35 µM, hits give low values unless noted
[8] = toxicity toward immortalized ovarian surface epithelium – cell-based, plate reader, dry powder samples, cytotoxicity control for PAX8 inhibitor project, dose response (AID 743045);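 further: 0% = neutral control median and -100% = positive control median; more negative values mean more cell killing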
[9] = A2780 cell killing – plate reader, dry powder samples, cytotoxicity control, dose response (AID 743046);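 further: 0% = neutral control wells and -100% = cytotoxic reference compound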
[10] = OVCAR8 cell viability loss – plate reader, dry powder samples, PAX8 project, dose response (AID 743197)

CC(=O)Nc1ccc(C(=O)CSc2cc(C)c3cccc(C)c3n2)cc1
inactive: outcome [1] | outcome [2] | outcome [3] | outcome [4]

CCN(C(=O)COC(=O)c1ccc(S(=O)(=O)N2CCCc3ccccc32)cc1)C1CCS(=O)(=O)C1 (configuration not stated)
inactive: outcome [1] | outcome [2] | outcome [3] | outcome [4]

Fc1ccc(CSc2ccc(-c3ccco3)nn2)cc1
inactive: outcome [1] | outcome [2] | outcome [3] | outcome [4]

Cc1cccc(C(=O)Oc2ccc(/C=N/NC(=O)c3ccccc3O)cc2)c1
inactive: outcome [1] | outcome [2] | outcome [3] | outcome [4]

CCCCC(=O)N1CCN(c2ccc(OC)cc2[N+](=O)[O-])CC1
inactive: outcome [1] | outcome [2] | outcome [3] | outcome [4]

O=C(/C=C/c1ccc(Cl)cc1Cl)N1CCN(c2ccccc2[N+](=O)[O-])CC1
inactive: outcome [1] | outcome [2] | outcome [5] | outcome [4]

O=C(Cc1ccccc1)c1ccccc1C(=O)N1CCCCC1
inactive: outcome [1] | outcome [2] | outcome [5] | outcome [4]

COc1ccc(C2CC(c3ccc(Br)cc3)=NN2C(=S)Nc2ccccc2)cc1 (configuration not stated)
inactive: outcome [1] | outcome [2] | outcome [3] | outcome [4]

CCCCC1Cc2[nH]c(=S)[nH]c(=O)c2C(c2ccc(F)cc2)O1 (configuration not stated)
inactive: outcome [1] | outcome [2] | outcome [5] | outcome [4]

Cc1cc(OCCCn2cnc3ccccc3c2=O)ccc1[N+](=O)[O-]
inactive: outcome [1] | outcome [2] | outcome [5] | outcome [4]

O=C(O)CC(NC(=O)C1c2ccccc2Oc2ccccc21)c1ccc(OC2CCCC2)cc1 (configuration not stated)
inactive: outcome [1] | outcome [2] | outcome [5] | outcome [4]

COc1ccccc1NC1=Nc2cccc3cccc1c23
inactive: outcome [1] | outcome [2] | outcome [3] | outcome [4]

Cc1cc(=O)oc2ccc(OC(=O)CN3C(=O)c4cccc([N+](=O)[O-])c4C3=O)cc12
inactive: outcome [1] | outcome [2] | outcome [3] | outcome [4]

O=[N+]([O-])c1ccc2nc(SCc3cn4ccccc4n3)[nH]c2c1
inactive: outcome [1] | outcome [2] | outcome [3] | outcome [4]

O=[N+]([O-])c1cccc(-c2nnc(-c3ccc4c(c3)OCO4)o2)c1
inactive: outcome [1] | outcome [2] | outcome [5] | outcome [4]

O=C(NNC(=O)c1cccc2ccccc12)c1cccc(F)c1
inactive: outcome [1] | outcome [2] | outcome [5] | outcome [4]

O=C(Cn1cc(C(F)(F)F)ccc1=O)Nc1ccc2c(c1)OCO2
inactive: outcome [1] | outcome [2] | outcome [5] | outcome [4]

COc1ccc(NC(=O)C[C@H]2C(=O)N(c3ccc(OC)cc3)C[C@@H]2C)cc1
inactive: outcome [1] | outcome [2] | outcome [5] | outcome [4]

COc1ccc2oc(C)c(C(=O)c3ccc([N+](=O)[O-])cc3)c2c1
inactive: outcome [1] | outcome [2] | outcome [3] | outcome [4]

COc1ccc(-c2cn(CC[C@@H]3CC[C@H](NC(=O)Cc4ccccn4)[C@@H](CO)O3)nn2)cc1
inactive: outcome [1] | outcome [2] | outcome [3] | outcome [4] | outcome [6] | max activity [7] -8.11% [at 8 µM, hits give low values] | outcome [8] | outcome [9] | outcome [10]

O=C1c2cccc3c(O)ccc(c23)C(=O)N1c1ccc(Cl)cc1
inactive: outcome [1] | outcome [2] | outcome [3] | outcome [4]

O=C(Nc1ccccc1)N1CCCCN2[C@@H](CO)[C@@H](c3ccc(C#Cc4ccccc4)cc3)[C@@H]2C1
inactive: outcome [1] | outcome [2] | outcome [5] | outcome [4]

O=C(O)C1C=CC(C(=O)O)c2ccccc21 (configuration not stated)
inactive: outcome [1] | outcome [2] | outcome [5] | outcome [4]

O=C(CSc1nc2ccccc2s1)NCCOc1ccccc1
inactive: outcome [1] | outcome [2] | outcome [3] | outcome [4]

COc1ccc(C(C)NC(=O)c2ccc(Br)cc2)cc1OC (configuration not stated)
inactive: outcome [1] | outcome [2] | outcome [5] | outcome [4]

O=C(Cc1cccs1)N/N=C/C=C/c1ccccc1
inactive: outcome [1] | outcome [2] | outcome [5] | outcome [4]

O=C(/C=C/c1c(Cl)nc2ccccn12)Nc1ccc(F)cc1
inactive: outcome [1] | outcome [2] | outcome [3] | outcome [4]

Cc1nn(CCO)c2nc(-c3cccs3)cc(C(F)(F)F)c12
inactive: outcome [1] | outcome [2] | outcome [3] | outcome [4]

O=C(CSc1cccc[n+]1[O-])Nc1cc(S(=O)(=O)N2CCOCC2)ccc1N1CCOCC1
inactive: outcome [1] | outcome [2] | outcome [3] | outcome [4]

Cc1cccc(OCc2nc(-c3cccnc3)no2)c1
inactive: outcome [1] | outcome [2] | outcome [3] | outcome [4]

COc1ccc(O)c(C(c2c(C)[nH][nH]c2=O)c2c(C)[nH][nH]c2=O)c1
inactive: outcome [1] | outcome [2] | outcome [3] | outcome [4]

COc1ccc(NC(=O)c2nn(C34CC5CC(CC(C5)C3)C4)cc2[N+](=O)[O-])cc1
inactive: outcome [1] | outcome [2] | outcome [5] | outcome [4]

O=C(Cc1nnc(NC(=O)c2ccccc2)s1)N/N=C/c1ccco1
inactive: outcome [1] | outcome [2] | outcome [5] | outcome [4]

CC(=O)N/C(=C\c1ccccc1)C(=O)OCC(=O)NC1CCCC1
inactive: outcome [1] | outcome [2] | outcome [5] | outcome [4]

CC1CCN(CCOc2ccc(OCc3ccccc3)cc2)CC1
inactive: outcome [1] | outcome [2] | outcome [3] | outcome [4]

CN1CCN(C(=S)Nc2ccc(Cl)c(Cl)c2)CC1
inactive: outcome [1] | outcome [2] | outcome [5] | outcome [4]

O=C(/C=C/c1ccco1)Nc1nc(-c2ccccc2)cs1
inactive: activity change, negative = inhibition [1] 99.9% [at 8 µM] | outcome [2] | outcome [3] | outcome [4]

Cc1ccc(/C=N/NC(=O)c2ccccn2)o1
inactive: activity change, negative = inhibition [1] 80.8% [at 8 µM] | outcome [2] | outcome [3] | outcome [4]

CC(=O)C1=C(O)C(=O)N(CCc2ccccc2)C1c1ccccc1[N+](=O)[O-] (configuration not stated)
inactive: outcome [1] | outcome [2] | outcome [4]

COc1ccc2c(c1)OC/C(=C/c1cccs1)C2=O
inactive: outcome [1] | outcome [2] | outcome [4]

Cc1ccc(/C=C/C(=O)N2CCN(c3cccc(C(F)(F)F)c3)CC2)cc1
inactive: outcome [1] | outcome [2] | outcome [4]

COc1ccc(-n2nc([N+](=O)[O-])c(=NCc3cccnc3)n2O)cc1
inactive: outcome [1] | outcome [2] | outcome [5] | outcome [4]

COc1ccc(C(=O)NC(=S)NNC(=O)COc2ccccc2)cc1
inactive: outcome [1] | outcome [2] | outcome [4]

CC(C)(C)OC(=O)[C@H](Cc1ccccc1)NC(=O)c1nc[nH]c1C(=O)N[C@@H](Cc1ccccc1)C(=O)OC(C)(C)C
inactive: activity change, negative = inhibition [1] -24.7% [at 8 µM] | outcome [2] | outcome [4]

Nc1ccc2c(c1)CC(=O)c1ccccc1S2
inactive: outcome [1] | outcome [2] | outcome [5] | outcome [4]

C[C@@H]1CN([C@@H](C)CO)C(=O)CCCn2nncc2CO[C@H]1CN(C)S(=O)(=O)c1ccc(Cl)cc1
inactive: outcome [1] | outcome [2] | outcome [4]

CCCCCCCCNC(=O)c1cnccn1
inactive: outcome [1] | outcome [2] | outcome [5] | outcome [4]

COc1ccc(C)cc1NC(=O)C1CCCN(S(=O)(=O)c2cccc3nonc23)C1 (configuration not stated)
inactive: outcome [1] | outcome [2] | outcome [5] | outcome [4]

Cc1ccc(-c2nc(C)sc2CC(=O)OCC(=O)Nc2cccc([N+](=O)[O-])c2)cc1
inactive: outcome [1] | outcome [2] | outcome [4]

CCNC(=O)C1(C)CCN(C(=O)c2ccccc2F)C1 (configuration not stated)
inactive: outcome [1] | outcome [2] | outcome [5] | outcome [4]

Cc1ccc(NC(=O)c2c([N+](=O)[O-])c(C(C)(C)C)nn2C)c(C)c1
inactive: outcome [1] | outcome [2] | outcome [4]

COc1ccc(C(=O)N/N=C/c2ccc(OC(=O)c3cccs3)cc2)cc1
inactive: outcome [1] | outcome [2] | outcome [4]

O=C(CCN1C(=O)/C(=C/c2ccccc2Cl)SC1=S)Nc1ccccc1C(=O)O
inactive: outcome [1] | outcome [2] | outcome [5] | outcome [4]

Cc1ccc2nc(-c3ccc(NC(=S)NC4CC(C)(C)NC(C)(C)C4)cc3)sc2c1
inactive: outcome [1] | outcome [2] | outcome [4]

Cc1cnc(NC(=O)CSc2nnc(C)n2N)s1
inactive: outcome [1] | outcome [2] | outcome [5] | outcome [4]

OCC1CCCN(C(=S)Nc2ccc(OC(F)F)cc2)C1 (configuration not stated)
inactive: outcome [1] | outcome [2] | outcome [4]

C[C@H](CO)N1C[C@H](C)[C@@H](CN(C)C(=O)Nc2ccnc(N3CCOCC3)c2)OCc2cnnn2CCCC1=O
inactive: outcome [1] | outcome [2] | outcome [5] | outcome [4] | outcome [6] | max activity [7] 8.36% [at 0.26 µM, hits give low values] | outcome [8] | outcome [10]

O=C(NCC1CCCO1)C(=O)NCC(c1ccco1)N1CCN(c2ccccc2)CC1 (configuration not stated)
inactive: outcome [1] | outcome [2] | outcome [5] | outcome [4]

CCCNC(=O)COC(=O)/C=C/c1ccco1
inactive: outcome [1] | outcome [2] | outcome [4]

CN(C)CC#Cc1ccc([C@@H]2[C@H](CO)N3CCCCN(C(=O)Nc4ccc(F)cc4)C[C@@H]23)cc1
inactive: outcome [1] | outcome [2] | outcome [5] | outcome [4] | outcome [6] | max activity [7] 29.4% [at 0.26 µM, hits give low values] | outcome [8] | outcome [9] | outcome [10]

Cc1ccc(-c2ccc([C@@H]3[C@H](CO)N4CCCCN(C(=O)Nc5cccc(F)c5)C[C@@H]34)cc2)cc1
inactive: outcome [1] | outcome [2] | outcome [5] | outcome [4] | outcome [8] | outcome [9]

COc1ccc(OCCNC(=O)/C=C/c2ccc([N+](=O)[O-])cc2)cc1
inactive: outcome [1] | outcome [2] | outcome [5] | outcome [4]

CCCCCC(=O)N/N=C(\C)c1ccc(N2CCCCC2)cc1
inactive: outcome [1] | outcome [2] | outcome [4]

O=C(NCc1ccc(F)cc1)C1(c2cccs2)CCOCC1
inactive: outcome [1] | outcome [2] | outcome [4]

Cc1cc([N+](=O)[O-])nn1CCCC(=O)Nc1sc2c(c1C(N)=O)CCC(C)C2 (configuration not stated)
inactive: outcome [1] | outcome [2] | outcome [4]

O=C(Cc1ccc(F)cc1)OCC(=O)N1CCN(S(=O)(=O)c2ccc(Cl)cc2)CC1
inactive: outcome [1] | outcome [2] | outcome [5] | outcome [4]

Nn1cnnc1N/N=C\c1ccc(-c2ccccc2[N+](=O)[O-])o1
inactive: outcome [1] | outcome [2] | outcome [5] | outcome [4]

Cn1ccnc1SCc1nc2c(cnn2-c2ccccc2)c(=O)[nH]1
inactive: outcome [1] | outcome [2] | outcome [4]

Oc1ccc(F)c2cccnc12
inactive: outcome [1] | outcome [3] | outcome [5] | outcome [4]

Cc1cc(C)c2c(c1)/C(=N/NC(=O)c1cc(C)oc1C)CCC2
inactive: outcome [1] | outcome [2] | outcome [4]

O=[N+]([O-])c1cc(-c2nnc(-c3ccccc3)o2)ccc1Oc1ccc(Cl)cc1
inactive: outcome [1] | outcome [2] | outcome [4]

From PubChem BioAssay
